Here are results for 7 sequences from PMC7862700, “An all-to-all approach to the identification of sequence-specific readers for epigenetic DNA modifications on cytosine”.

What all share (assay): DAPPL (digital affinity profiling via proximity ligation, sequencing); 10 mM Tris-HCl pH 7.5, 50 mM NaCl, 1 mM DTT, 4% glycerol, room temperature, 30 min; GST-TFs on glutathione beads, 16-mer random dsDNA library, 0.1% formaldehyde crosslink after washing; high values mean tight binding
Common to all, as to conditions: protein: recombinant; tags: N-terminal GST; dsDNA, one strand shown

One experiment has as its target T1, FLI1 (Homo sapiens, UniProt Q01543 1-452).
T1 sequence: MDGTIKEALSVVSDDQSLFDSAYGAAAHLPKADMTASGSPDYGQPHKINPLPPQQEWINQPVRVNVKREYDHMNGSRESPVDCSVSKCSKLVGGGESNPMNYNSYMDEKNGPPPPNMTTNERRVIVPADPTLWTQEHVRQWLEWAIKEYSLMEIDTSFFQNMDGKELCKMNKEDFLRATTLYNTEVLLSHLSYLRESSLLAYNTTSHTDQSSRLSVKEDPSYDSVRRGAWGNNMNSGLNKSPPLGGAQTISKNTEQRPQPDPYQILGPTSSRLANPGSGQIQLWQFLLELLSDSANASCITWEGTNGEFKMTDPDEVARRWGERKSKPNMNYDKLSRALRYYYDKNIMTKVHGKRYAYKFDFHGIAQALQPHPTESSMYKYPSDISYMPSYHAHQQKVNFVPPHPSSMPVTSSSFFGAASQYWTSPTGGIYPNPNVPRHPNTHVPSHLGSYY
The procedure, abridged: (§1)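 Human transcription factors fused to GST were expressed in yeast, captured on glutathione beads, given DNA barcodes and pooled with a GST-only negative control. Pools were incubated with 200 nmole of a 16-mer random double-stranded DNA library in Tris/NaCl/DTT/glycerol buffer at room temperature for 30 min. They were then washed, crosslinked with 0.1% formaldehyde, proximity-ligated (BsaI/T4 ligase, 1 h, 37 °C), PCR-amplified and sequenced on an Illumina NextSeq500. Binding signal is each 6-mer's read frequency for a factor divided by its frequency for the GST control.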

A further experiment has as its target T2, ELK1 (Homo sapiens, UniProt P19419 1-428).
T2 sequence: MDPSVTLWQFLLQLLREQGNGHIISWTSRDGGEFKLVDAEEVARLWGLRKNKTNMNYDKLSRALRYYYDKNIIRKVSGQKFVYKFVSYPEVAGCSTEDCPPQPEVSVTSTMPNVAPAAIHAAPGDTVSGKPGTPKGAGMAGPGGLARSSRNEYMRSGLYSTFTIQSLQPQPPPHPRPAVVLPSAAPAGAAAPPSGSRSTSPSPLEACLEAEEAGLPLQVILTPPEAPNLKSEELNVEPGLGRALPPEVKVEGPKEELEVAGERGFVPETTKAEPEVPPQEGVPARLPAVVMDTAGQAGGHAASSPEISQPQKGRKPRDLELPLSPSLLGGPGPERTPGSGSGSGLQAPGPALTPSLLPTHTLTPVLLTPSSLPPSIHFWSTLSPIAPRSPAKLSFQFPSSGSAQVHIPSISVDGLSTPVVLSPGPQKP
Summed up: as §1

For a further experiment, the target named is T3, GABPA (Homo sapiens, UniProt Q06546 1-454).
T3 sequence: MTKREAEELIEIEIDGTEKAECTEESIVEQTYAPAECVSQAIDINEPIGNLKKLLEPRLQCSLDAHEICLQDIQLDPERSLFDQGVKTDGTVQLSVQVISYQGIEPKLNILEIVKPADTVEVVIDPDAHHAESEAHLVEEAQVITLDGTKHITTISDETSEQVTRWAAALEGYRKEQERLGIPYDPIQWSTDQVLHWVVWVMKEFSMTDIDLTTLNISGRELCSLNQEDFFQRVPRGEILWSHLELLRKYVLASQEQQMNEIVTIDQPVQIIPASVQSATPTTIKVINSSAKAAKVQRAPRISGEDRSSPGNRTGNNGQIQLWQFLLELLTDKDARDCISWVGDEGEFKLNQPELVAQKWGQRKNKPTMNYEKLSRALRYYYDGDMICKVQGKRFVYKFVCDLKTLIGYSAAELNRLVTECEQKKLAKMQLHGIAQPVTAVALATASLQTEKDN
The procedure, abridged:
as §1

The target of another experiment is T4, ERG (Homo sapiens, UniProt P11308 1-479).
T4 sequence: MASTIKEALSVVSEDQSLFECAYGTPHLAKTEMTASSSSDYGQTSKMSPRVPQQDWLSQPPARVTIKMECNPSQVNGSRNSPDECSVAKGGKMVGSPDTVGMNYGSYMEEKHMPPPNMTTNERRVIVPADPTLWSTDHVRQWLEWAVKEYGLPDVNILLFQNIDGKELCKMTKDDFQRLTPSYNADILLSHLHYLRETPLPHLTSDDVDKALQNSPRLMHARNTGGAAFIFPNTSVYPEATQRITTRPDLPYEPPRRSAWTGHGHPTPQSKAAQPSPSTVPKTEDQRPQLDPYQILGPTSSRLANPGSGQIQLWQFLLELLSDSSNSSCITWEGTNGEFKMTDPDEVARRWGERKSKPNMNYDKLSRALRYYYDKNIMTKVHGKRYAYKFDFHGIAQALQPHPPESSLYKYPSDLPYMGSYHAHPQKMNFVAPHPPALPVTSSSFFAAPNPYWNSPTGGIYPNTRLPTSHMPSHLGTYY
The procedure, abridged: as §1

The next experiment concerns the target ELF1 (Homo sapiens, UniProt P32519 1-619). The procedure, abridged: as §1
Another experiment addresses T5, EHF (Homo sapiens, UniProt Q9NZC4 1-300).
T5 sequence: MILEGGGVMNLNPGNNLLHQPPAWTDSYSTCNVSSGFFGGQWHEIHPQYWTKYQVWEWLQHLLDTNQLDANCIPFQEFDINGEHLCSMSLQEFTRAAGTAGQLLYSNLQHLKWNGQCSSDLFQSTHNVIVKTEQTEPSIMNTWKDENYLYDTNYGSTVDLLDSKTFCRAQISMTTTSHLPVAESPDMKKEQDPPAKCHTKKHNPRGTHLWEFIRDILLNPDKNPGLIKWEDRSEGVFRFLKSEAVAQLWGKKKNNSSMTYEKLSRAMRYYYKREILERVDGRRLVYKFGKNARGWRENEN
Summed up:
as §1

Another experiment deals with SPI1 (Homo sapiens, UniProt P17947 1-270). Summed up: as §1
The next experiment has as its target SPIB (Homo sapiens, UniProt Q01892 1-262). The procedure, abridged:
as §1

A further experiment addresses T6, ELK3 (Homo sapiens, UniProt P41970 1-407).
T6 sequence: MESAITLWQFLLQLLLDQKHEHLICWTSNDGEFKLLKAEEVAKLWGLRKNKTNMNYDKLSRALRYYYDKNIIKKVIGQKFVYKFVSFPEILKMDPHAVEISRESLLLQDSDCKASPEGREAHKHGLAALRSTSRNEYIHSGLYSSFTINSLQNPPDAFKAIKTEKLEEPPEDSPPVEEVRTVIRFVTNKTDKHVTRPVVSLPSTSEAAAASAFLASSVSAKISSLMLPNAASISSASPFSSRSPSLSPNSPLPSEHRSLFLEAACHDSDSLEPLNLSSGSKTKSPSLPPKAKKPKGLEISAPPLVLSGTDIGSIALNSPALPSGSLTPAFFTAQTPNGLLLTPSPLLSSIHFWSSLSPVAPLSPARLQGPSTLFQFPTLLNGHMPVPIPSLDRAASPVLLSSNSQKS
The procedure, abridged:
as §1

ELF1, sequence (P32519 whole entry): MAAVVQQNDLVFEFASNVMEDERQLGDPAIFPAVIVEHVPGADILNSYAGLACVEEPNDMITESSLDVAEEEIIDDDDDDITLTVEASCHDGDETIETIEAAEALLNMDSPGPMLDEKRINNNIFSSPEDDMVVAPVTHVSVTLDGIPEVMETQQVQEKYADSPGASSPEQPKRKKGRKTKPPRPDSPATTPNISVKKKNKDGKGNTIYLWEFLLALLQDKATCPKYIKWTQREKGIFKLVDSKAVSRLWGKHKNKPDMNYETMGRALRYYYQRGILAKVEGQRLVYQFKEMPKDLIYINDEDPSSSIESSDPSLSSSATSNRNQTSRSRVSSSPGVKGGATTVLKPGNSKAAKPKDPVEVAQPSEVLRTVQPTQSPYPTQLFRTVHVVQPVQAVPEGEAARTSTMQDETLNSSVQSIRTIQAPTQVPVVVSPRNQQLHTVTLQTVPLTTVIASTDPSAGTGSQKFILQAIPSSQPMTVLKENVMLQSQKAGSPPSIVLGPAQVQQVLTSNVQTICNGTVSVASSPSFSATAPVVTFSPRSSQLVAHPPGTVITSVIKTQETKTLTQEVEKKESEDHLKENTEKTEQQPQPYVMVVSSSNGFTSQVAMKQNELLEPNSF
SPIB, sequence (Q01892 whole entry): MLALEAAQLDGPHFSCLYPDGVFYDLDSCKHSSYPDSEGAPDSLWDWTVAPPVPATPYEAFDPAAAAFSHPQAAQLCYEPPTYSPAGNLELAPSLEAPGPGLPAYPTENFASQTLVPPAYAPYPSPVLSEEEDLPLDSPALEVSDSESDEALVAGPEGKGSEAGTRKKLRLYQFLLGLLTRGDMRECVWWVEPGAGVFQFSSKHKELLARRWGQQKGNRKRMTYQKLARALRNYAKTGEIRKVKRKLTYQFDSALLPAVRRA

For GAAGCG, the binding signal with FLI1 is 1.37 fold enrichment (6-mer frequency, TF over GST control); with ELK1, 1.24 fold enrichment (6-mer frequency, TF over GST control); in the experiment with GABPA, 1.27 fold enrichment (6-mer frequency, TF over GST control); with ERG it was 1.42 fold enrichment (6-mer frequency, TF over GST control); with ELF1, 1.29 fold enrichment (6-mer frequency, TF over GST control); in the experiment with EHF, 1.53 fold enrichment (6-mer frequency, TF over GST control). In addition, the binding signal is 1.43 fold enrichment (6-mer frequency, TF over GST control) with SPI1; 1.28 fold enrichment (6-mer frequency, TF over GST control) in the experiment with SPIB; 1.49 fold enrichment (6-mer frequency, TF over GST control) with ELK3.
Take TTACGA: the binding signal with FLI1 was 1.21 fold enrichment (6-mer frequency, TF over GST control); with ELK1 it was 1.14 fold enrichment (6-mer frequency, TF over GST control); with GABPA it was 1.18 fold enrichment (6-mer frequency, TF over GST control); in the experiment with ERG, 1.06 fold enrichment (6-mer frequency, TF over GST control); in the experiment with ELF1, 1.14 fold enrichment (6-mer frequency, TF over GST control); with EHF, 1.07 fold enrichment (6-mer frequency, TF over GST control). Besides, the binding signal was 1.09 fold enrichment (6-mer frequency, TF over GST control) in the experiment with SPI1; 1.07 fold enrichment (6-mer frequency, TF over GST control) with SPIB; 1.09 fold enrichment (6-mer frequency, TF over GST control) in the experiment with ELK3.
Consider ATAAGC, for which the binding signal with FLI1 was 1.02 fold enrichment (6-mer frequency, TF over GST control); with ELK1, 1.09 fold enrichment (6-mer frequency, TF over GST control); with GABPA, 1.11 fold enrichment (6-mer frequency, TF over GST control); with ERG, 1.08 fold enrichment (6-mer frequency, TF over GST control); with ELF1 it was 1.1 fold enrichment (6-mer frequency, TF over GST control); with EHF it was 1.05 fold enrichment (6-mer frequency, TF over GST control). Besides, the binding signal in the experiment with SPI1 was 1.01 fold enrichment (6-mer frequency, TF over GST control); in the experiment with SPIB, 1.11 fold enrichment (6-mer frequency, TF over GST control); with ELK3 it was 1.05 fold enrichment (6-mer frequency, TF over GST control).
Consider TTTGTG, for which the binding signal with FLI1 was 1.31 fold enrichment (6-mer frequency, TF over GST control); with ELK1, 1.2 fold enrichment (6-mer frequency, TF over GST control); in the experiment with GABPA, 1.13 fold enrichment (6-mer frequency, TF over GST control); with ERG, 1.14 fold enrichment (6-mer frequency, TF over GST control); in the experiment with ELF1, 1.09 fold enrichment (6-mer frequency, TF over GST control); in the experiment with EHF it was 1.15 fold enrichment (6-mer frequency, TF over GST control). Further, the binding signal in the experiment with SPI1 was 1.12 fold enrichment (6-mer frequency, TF over GST control); in the experiment with SPIB, 1.09 fold enrichment (6-mer frequency, TF over GST control); with ELK3, 1.17 fold enrichment (6-mer frequency, TF over GST control).
CTGCCA: the binding signal was 1.18 fold enrichment (6-mer frequency, TF over GST control) with FLI1; 1.17 fold enrichment (6-mer frequency, TF over GST control) in the experiment with ELK1; 1.24 fold enrichment (6-mer frequency, TF over GST control) with GABPA; 1.23 fold enrichment (6-mer frequency, TF over GST control) in the experiment with ERG; 1.23 fold enrichment (6-mer frequency, TF over GST control) in the experiment with ELF1; 1.18 fold enrichment (6-mer frequency, TF over GST control) with EHF. The binding signal is 1.24 fold enrichment (6-mer frequency, TF over GST control) with SPI1; 1.28 fold enrichment (6-mer frequency, TF over GST control) with SPIB; 1.08 fold enrichment (6-mer frequency, TF over GST control) with ELK3.
With TAACTC, the binding signal with FLI1 is 1.3 fold enrichment (6-mer frequency, TF over GST control); in the experiment with ELK1, 1.22 fold enrichment (6-mer frequency, TF over GST control); with GABPA, 1.23 fold enrichment (6-mer frequency, TF over GST control); in the experiment with ERG, 1.11 fold enrichment (6-mer frequency, TF over GST control); with ELF1 it was 1.29 fold enrichment (6-mer frequency, TF over GST control); with EHF, 1.16 fold enrichment (6-mer frequency, TF over GST control). Moreover, the binding signal in the experiment with SPI1 was 1.18 fold enrichment (6-mer frequency, TF over GST control); in the experiment with SPIB it was 1.21 fold enrichment (6-mer frequency, TF over GST control); in the experiment with ELK3, 1.18 fold enrichment (6-mer frequency, TF over GST control).
Regarding GAAGCA, the binding signal with FLI1 is 1.23 fold enrichment (6-mer frequency, TF over GST control); with ELK1, 1.35 fold enrichment (6-mer frequency, TF over GST control); in the experiment with GABPA, 1.3 fold enrichment (6-mer frequency, TF over GST control); with ERG, 1.34 fold enrichment (6-mer frequency, TF over GST control); with ELF1 it was 1.25 fold enrichment (6-mer frequency, TF over GST control); in the experiment with EHF, 1.26 fold enrichment (6-mer frequency, TF over GST control). Moreover, the binding signal is 1.28 fold enrichment (6-mer frequency, TF over GST control) in the experiment with SPI1; 1.25 fold enrichment (6-mer frequency, TF over GST control) in the experiment with SPIB; 1.43 fold enrichment (6-mer frequency, TF over GST control) in the experiment with ELK3.
